In the library only some 21% were active in any assay of this set; here they are far more common.
IL1B secr inh: qHTS for Inhibitors of Inflammasome Signaling: IL-1-beta AlphaLISA Primary Screen | THP-1 LPS/ATP IL-1B secretion, AlphaLISA, 16 h; hits give low values | hit rate 4.7% among 360,000 | activity change, % at 57.5 µM; in the data active means activity change below about -50%; inconclusive means mostly about -30% to -49%; further: on the % scale 0 is the no-effect control and ±100 the full control effect
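Secreted IL-1B measured by AlphaLISA bead assay after 16 h compound exposure of THP-1 cells; compounds (final up to 57.5 uM) added 1 h before LPS (250 ng/mL) and ATP (1.25 mM) stimulation; lower signal means less secretion.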
TDP1 cell noCPT: qHTS for Inhibitors of human tyrosyl-DNA phosphodiesterase 1 (TDP1): qHTS in cells in absence of CPT; DT40 Tdp1-/- hTDP1 cells, no CPT, ATP luminescence, 48 h; Potency, µM (top dose mostly 46.2 µM), inactives show top-dose activity change, negative = growth inhibition, usual class: inhibitors; hit rate 15% among 420,000; further: potency means the concentration at half of the fitted maximal effect; on the % scale 0 is the no-effect control and ±100 the full control effect; nearly all actives have a fitted effect of over 55% in size
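Growth kinetics read by CellTiter-Glo luminescence after ≥48 hr at 37 °C. Cells: DT40 Tdp1-/- stably carrying human TDP1, 400 per well, compound exposure in the absence of CPT (DMSO vehicle).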
DRD3 agonist: qHTS of D3 Dopamine Receptor Agonist: qHTS. D(3) dopamine receptor (Homo sapiens), P35462. max activation, %. hit rate 0.58% among 410,000. D3R DiscoveRx beta-arrestin cells, luminescence, 90 min; in the data active means max activation above about 30%; further: 0% is about no effect
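Agonist mode: compounds and dopamine controls were applied to plated cells for 90 min at 37 degrees C after an overnight attachment at 1500 cells/well. Luminescent read-out followed 30 - 60 minutes at room temperature with DiscoveRx detection reagent.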
ClpP mod: qHTS Assay for Activators of ClpP | ATP-dependent Clp protease proteolytic subunit (Bacillus subtilis (strain 168)), P80244 | purified B. subtilis ClpP, FRET peptide cleavage, 20 min | Potency, µM (highest dose often 57.5 µM), without a hit: top-dose activity change, negative = active | hit rate 1.9% among 340,000 | AID 651965, 2013; active means well fitted falling curve with a large enough effect; inconclusive means small, poorly fitted or top-dose-only effect; inactive means no such curve, though single readings can be large or run the other way; further: potency means the concentration at half of the fitted maximal effect; the source files actives as falling curves though it sought activators and does not explain the sign; nearly all actives have a fitted effect of over 65% in size
Target sequence (P80244 whole entry, looked up): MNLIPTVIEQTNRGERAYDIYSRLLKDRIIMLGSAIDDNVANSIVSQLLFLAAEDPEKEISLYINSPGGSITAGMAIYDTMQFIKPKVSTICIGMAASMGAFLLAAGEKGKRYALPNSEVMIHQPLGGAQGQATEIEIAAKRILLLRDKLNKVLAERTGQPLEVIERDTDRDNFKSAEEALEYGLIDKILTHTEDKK
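Purified B. subtilis ClpP, 10 microg/mL final in Tris/HCl pH8 with KCl, BSA, glycerol and Tween-20, cleaved an Abz/nitrotyrosine-quenched decapeptide. Fluorescence (ex 320, em 430) was read at 0 and 20 min at room temperature. Delta was normalized to 5.8 microM ADEP and DMSO/no-enzyme controls.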
D3 antag: qHTS of D3 Dopamine Receptor Antagonist: qHTS | D3R cells, DiscoveRx beta-arrestin luminescence, antagonist mode; hits give low values | max response, negative = inhibition, % | hit rate 2.5% among 360,000 | AID 652054, 2013; in the data active means max response below about -50%; inconclusive means no clear call, values can overlap the other calls; further: on the % scale 0 is the no-effect control and ±100 the full control effect
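Cells expressing the human receptor were seeded at 1500 cells/well, incubated overnight at 37 degrees C in 5% CO2, then exposed to library compounds with dopamine controls for 90 minutes at 37 degrees C before luminescent detection.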
DT40 TDP1 CPT: qHTS for Inhibitors of human tyrosyl-DNA phosphodiesterase 1 (TDP1): qHTS in cells in presence of CPT | hit rate 12% among 420,000 | Potency, µM (doses to about 46.2 µM), for inactives: at the highest dose activity change, negative = growth inhibition, usual class: inhibitors | chicken DT40 Tdp1-/-;hTDP1 cells + 20 nM CPT, ATP luminescence, 48 h; further: potency means the concentration at half of the fitted maximal effect; on the % scale 0 is the no-effect control and ±100 the full control effect; nearly all actives have a fitted effect of over 55% in size
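Chicken DT40 Tdp1-/- cells complemented with human TDP1, 400 cells/well, exposed to compounds plus 20 nM camptothecin for at least 48 h at 37 C; viability read as ATP content by CellTiter-Glo luminescence.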
The depositor's hits bear a star; ? = inconclusive; nt = no result given. Unless noted, the call rests on the fitted dose curve; in most records, active means well fitted inhibition curve with a large enough effect; inconclusive means small, poorly fitted or top-dose-only effect; inactive means flat fitted curve, though single readings scatter.

SMILES	IL1B secr inh	TDP1 cell noCPT	DRD3 agonist	ClpP mod	D3 antag	DT40 TDP1 CPT
O=C(NCc1ccccc1)C1Cc2c(-c3ccc(Cl)cc3)ccnc2O1 (centres undefined)	53.5	0.82µM*	-10.3	-4.8%	18.2	0.651µM*
COc1ccccc1CCn1cnc(Cc2cccc(F)c2)c1C(C)C	0.0	?	-3.2	-1.2%	24.1	?
N#Cc1c(NC2CCCCC2)nc(-c2ccco2)c2c1CCCC2	26.2	?	-12.6	7.08µM*	-18.9	?
COc1ccc(NC(=O)C2CCN(S(=O)(=O)c3ccc4[nH]c5c(c4c3)CCCCC5)CC2)cc1	nt	?	2.3	-14.8%	nt	?
O=S(=O)(c1ccc(F)c(F)c1)N1CCCc2ccccc21	32.2	?	5.8	3.3%	5.7	-21.2%
CCc1nc2ccc(C(=O)N3CCN(S(=O)(=O)CC)CC3)cn2c1N(CC)Cc1cccc(Br)c1	-22.2	?	-3.8	-4.2%	-1.1	23.1µM*
COc1ccc(NC(=O)/C(Cl)=C(/Cl)S(=O)Cc2ccccc2)cn1 (centres undefined)	-102.5*	0.0184µM*	-27.9	0.6%	-131.4*	0.0206µM*
O=C(CNC(=O)c1ccc(Br)o1)NC1CCCCC1	-6.4	14.8%	-16.4	1.7%	-0.2	5.2%
Cc1ccc(C(=O)CCC(=O)OCC(=O)N2c3ccccc3NC(=O)C2(C)C)cc1	3.1	0.4%	6.1	0.9%	-1.7	-18.3%
O=C(c1ccc(NC(=S)NCc2ccco2)cc1)N1CCOCC1	0.0	-1.6%	1.7	-4.7%	-20.5	-3.1%
COc1ccc(-c2oc(=O)c3cc(OC)c(OC)cc3c2/C=C/c2ccc(OC(C)=O)cc2)cc1	-24.7	9.2µM*	5.9	4.1%	3.9	20.6µM*
Cc1cc(C)cc(N(CC(=O)NC2CCCC2)S(=O)(=O)c2c(C)[nH]c(=O)[nH]c2=O)c1	8.4	3.7%	1.9	-3.3%	-3.4	0.8%
COc1ccc(OC)c2[nH]c(=O)c(CCNS(=O)(=O)c3ccc(Cl)cc3)cc12	-17.6	-23.4%	14.1	-28.5%	-19.9	-1.0%
CN1C[C@@H]2C(c3ccccc3)C3(c4ccccc4)CC2(C3)[C@H]1c1ccccc1 (some centres undefined)	3.4	?	-12.1	-2.0%	-0.2	25.9µM*
COc1ccc(OC)c(CNC(=O)CCS(=O)(=O)c2ccc3c(c2)oc(=O)n3C)c1	18.0	15.5%	5.7	0.3%	1.5	0.4%
CC(C)CCn1c(/C=C/c2ccccc2)nc2ccccc21	nt	11.6µM*	-9.1	3.9%	nt	16.4µM*
O=C(NCC(c1ccco1)N1CCN(c2ccccc2)CC1)C(=O)NC1CCCC1 (centres undefined)	3.7	?	8.8	-3.4%	17.7	?
CC(C)(C)c1ccc(C(=O)NC2(C(F)(F)F)NC(=O)N(CCc3ccccc3)C2=O)cc1 (centres undefined)	nt	23.1µM*	-9.1	-1.2%	nt	20.6µM*
O=c1c(-c2cccc(F)c2)nc2cncnc2n1Cc1ccccc1	nt	16.4µM*	nt	nt	nt	?
COCCN1Cc2cccc(C(=O)Nc3cccc(-c4nc5ccccc5[nH]4)c3)c2C1=O	-6.1	16.4µM*	-14.5	nt	20.7	4.61µM*
Cc1ccc(Nc2nc(NCCCN3CCOCC3)nc(N)c2[N+](=O)[O-])cc1C	-2.9	18.4µM*	-11.6	-3.5%	-15.9	?
Cc1ccc(-c2noc(COC(=O)c3ccco3)n2)cc1	26.0	3.9%	3.0	1.2%	-18.2	0.2%

Bioassay records (PubChem BioAssay)
